Data: PubChem BioAssay AID2315 (National Center for Advancing Translational Sciences (NCATS), 2010)
“And” between values parts separate entries of the source, which are not always exact repeats. Equal entries are not always repeated. Screen size: about 290,000 compounds; about 27,000 (9.3%) were called active. For the sample, actives were picked, then their nearest neighbours and some compounds at random. A number with no mark means an inactive call. Cut-off read from the data, not from the text of the source: active = inhibition mostly above about 28% (no sharp cut-off); inactive = mostly below about 43%.

Test: A qHTS for Small Molecule Inhibitors of Shiga Toxin; note: 0% is about no effect
Settings: Vero cells, Shiga toxin protein synthesis inhibition reporter; at 38.7 µM, active compounds read high

| Structure (SMILES) | inhibition |
| --- | --- |
| O=C(NCCO)C(=O)NCC(c1ccc2c(c1)OCO2)N1CCN(c2ccc(F)cc2)CC1 (stereo not given) | 17.7% |
| COc1ccc(/C=N/N(C)C2=NS(=O)(=O)c3ccccc32)cc1OC | -11.4% |
| CCn1c2ccc(F)cc2c2nnc(SCCN3CCOCC3)nc21 | -3.64% |
| COc1ccccc1CCNC(=O)c1c(C)nn(CC(C)C)c1Cl | 62.8% (active) |
| COc1cc(/C=C2\SC(=O)NC2=O)ccc1OCc1ccc(Cl)nc1 | -5.05% |
| COc1ccccc1-c1nc(C#N)c(N2CCC(C(N)=O)CC2)o1 | -15% |
| COc1ccccc1NC(=O)/C=C/C(=O)O | -5.02% |
| Cc1csc(Nc2ccc(Cl)cc2)[n+]1-c1ccc(Cl)cc1 | 19.3% |
| C=C(C)C(=O)O[C@H]1C/C(C)=C\C(=O)/C=C(\C)[C@H](O)[C@@H]2OC(=O)C(=C)[C@@H]21 | 60% (active) |
| O=C(c1cc(-c2cccs2)on1)N1CCCCC1 | 124% (active) |
| COc1ccc(Cc2cc(-c3ccc(F)cc3)n[nH]c2=O)cc1 | 41.9% (active) |
| COc1ccc2nc(Nc3nc4ccc(NC(C)=O)cc4s3)sc2c1 | 35.3% |
| CC(C)C(=O)N1CC(=O)Nc2ccc(F)cc2C1c1ccc(F)cc1 (stereo not given) | -3.75% |
| Nc1[nH][nH]c(=O)c1N=Nc1ccc2c(c1)OCO2 | 74.5% (active) |
| O=C(OCCN=C1NS(=O)(=O)c2ccccc21)c1cccc([N+](=O)[O-])c1 | -7.24% |
| O=C(CN1C(=O)CSC1=O)N1CCCC(Nc2ccc(F)cc2)C1 (stereo not given) | 0.485% |
| Cn1c(CCN2CCCCCC2)nc2cc(NC(=O)Nc3ccccc3)ccc21 | 73.3% (active) |
| O=C(Nc1ccc(Cl)cn1)c1ccc2c(c1)OCCO2 | 32.4% |
| O=C(NCc1cccc(C(F)(F)F)c1)c1cccc(S(=O)(=O)N2CCN(Cc3ccccc3)CC2)c1 | -21.6% |
| Cn1c(=O)[nH]c(=O)c2c1nc(N1CCN(C(c3ccccc3)c3ccccc3)CC1)n2CCO | -11.3% |
| O=S(=O)(NCCCCCCNS(=O)(=O)c1c(F)cccc1F)c1ccc2c(c1)OCCO2 | -3.9% |
| Cn1c2ccc(F)cc2c2nnc(NN)nc21 | -15% |
| CCCc1cc(C(=O)N2CCCC(CO)(CCCc3ccccc3)C2)n(C)n1 (stereo not given) | -8.83% |
| C/C(=N\NC(=O)c1ccccc1F)c1ccccn1 | 61.3% (active) |

| Structure (SMILES) | inhibition |
| --- | --- |
| CC(C)c1nc2cc(C(=O)NC(C)c3cnn(C)c3)ccc2o1 (stereo not given) | 20.7% |
| COc1ccc(-c2ccc(OC)c(C3C4C=CCC(C)C4C(=O)N3Cc3ccccc3)c2)cc1C (stereo not given) | 31.9% |
| COc1ccc(C(=O)Nc2ccccc2C(=O)N/N=C/c2ccccc2OC)cc1 | 89.2% (active) |
| Cc1nn(Cc2ccccc2)c(Cl)c1C(=O)OC1CCOC1=O (stereo not given) | -17.1% |
| Cc1c(Cl)cccc1NC(=O)CCC(=O)N/N=C/c1ccco1 | 4.7% |
| Cc1cc(NC(=O)c2cc(-c3cccs3)on2)nn1Cc1ccc(Cl)cc1 | 9.37% |
| COCCN(C(=O)C(C)C)c1nnc(-c2ccc(C(C)(C)C)cc2)s1 | 24.3% |
| Cc1ccccc1Nc1nc(-c2cccnc2)cs1 | 76.4% (active) |
| O=C(CN1C(=O)c2cccnc2Oc2ccc(Cl)cc21)NCCc1ccccc1 | 3.75% |
| CC(=O)c1cc(-c2ccccc2)n(CCC(=O)NC2CCCCCC2)c1C | 10.9% |
| Cc1ccc(S(=O)(=O)N2CCCC(C(=O)N3CCN(C)CC3)C2)cc1 (stereo not given) | -6.59% |
| CC(CNC(=O)c1ccc(Br)o1)NC(=O)c1ccc(Br)o1 (stereo not given) | 10.2% |
| COC(=O)Cc1[nH]n(-c2nc3ccccc3s2)c(=O)c1C(C)=Nc1ccc(OC)cc1 | 38.9% |
| COc1ccc(NC(=O)C2CCCN(S(=O)(=O)c3cccc4cccnc34)C2)cc1 (stereo not given) | -1.64% |
| CN1CCN(/N=C/c2ccc(C#N)cc2)CC1 | 81.4% |
| O=[N+]([O-])c1cccc(/C([O-])=C(/C(=S)Nc2ccccc2F)[n+]2ccccc2)c1 | 83.4% (active) |
| Cc1ccccc1-c1nc(C#N)c(NCc2ccco2)o1 | 71.9% |
| COc1ccc(/C=C/C(=O)Nc2ccc(C34CC5CC(CC(O)(C5)C3)C4)cc2)cc1OC | 90.8% (active) |
| COCCN(C(=O)CCC(=O)Nc1nccs1)C(C(=O)NCCC(C)C)c1ccc(F)cc1 (stereo not given) | -13.9% |
| COc1cc(OC)c2c(C)cc(=O)oc2c1C(CCN1CCCCC1)c1ccc(N(C)C)cc1 (stereo not given) | -4.37% |
| CCN1C(=S)N[C@@H](CCc2ccccc2)[C@H](C(=O)OC)[C@H]1C | -2.85% and 15.7% |
| C/C(=N\NC(=O)c1cccc([N+](=O)[O-])c1)c1cccnc1 | 11.6% |
| COc1cc(NC(=O)c2ccc(-c3csc(C)n3)cc2)c(OC)cc1Cl | -19.7% |
| COc1cc(OC)c(C(=O)NCc2ccc3c(c2)OCO3)cc1OC | -10.8% |

| Structure (SMILES) | inhibition |
| --- | --- |
| COc1cccc(/C=C(/CC(=O)Nc2ccc(N3CCOCC3)cc2)c2nc3ccccc3s2)c1 | 90.3% (active) |
| O=C(N/N=C/c1c[nH]c2ccccc12)c1ccccc1O | 46.2% (active) |
| COc1ccc(-c2onc(C)c2-c2ccc3c(c2)OCCO3)c(O)c1 | -15% |
| CCOc1cc(/C=N/O)ccc1OCc1ccccc1F | 40.7% (active) |
| COc1ccc(C(=O)NC2CCN(C(=S)Nc3ccccc3)CC2)cc1 | -2.02% |
| CCCc1nn(C)c2c(=O)[nH]c(-c3cc(S(N)(=O)=O)ccc3OCC)nc12 | -4.47% |
| CCCCC(=O)N/N=C(\C)CC(=O)Nc1cc(Cl)ccc1OC | 2.31% |
| Cc1cnc(NC(=O)CSc2nnc(-c3ccccc3)n2Cc2ccccc2)s1 | -7.47% |
| O=C(NCc1ccco1)/C(=C/c1cccc([N+](=O)[O-])c1)NC(=O)c1ccco1 | -2.89% |
| COc1ccccc1C(=O)OCC(=O)NCCNC(=O)COC(=O)c1ccccc1OC | -3.42% |
| CCn1nc(C(=O)OCC(=O)N2c3ccccc3CC2C)c2ccccc2c1=O (stereo not given) | -10.9% |
| CCOC(=O)C1CCN(C(=O)COc2cc(C)c(Br)c(C)c2)CC1 | 2.84% |
| O=C(NC(=O)c1ccccc1)NC(=O)c1ccccc1 | -0.343% |
| COC(=O)[C@H](Cc1ccccc1)NC(=O)[C@@H]1C[C@H]1[C@@H](NC(=O)OCc1ccccc1)c1ccccc1 | -13% |
| CC(C)COC(=O)c1ccc(NC(=O)C2C3C=CC(C3)C2C(=O)O)cc1 (stereo not given) | 77.2% (active) |
| CCc1ccc(/C=N/NC(=O)c2nnn(-c3nonc3N)c2CN2CCc3ccccc32)cc1 | -4.83% |
| Cc1ccc(Nc2nc(C)cc(C)c2C(N)=O)cc1 | -8.95% |
| Cc1ccc(S(=O)(=O)N[C@@H](Cc2ccccc2)C(=O)N2CCC(C(=O)N[C@H](C(=O)O)C(C)O)CC2)cc1 (stereo not given in full) | -8.35% |
| O=[N+]([O-])c1cc([N+](=O)[O-])c(Oc2cc(F)cc(F)c2F)cc1NN1CCCCC1 | 1.85% |
| O=C(NCc1ccccc1)C(=O)NCC1OCCN1S(=O)(=O)c1ccc(Br)cc1 (stereo not given) | 3.85% |
| CCOC(=O)c1[nH]c2c(c1-c1ccccc1)C(=O)CC(c1ccc(Cl)cc1)C2 (stereo not given) | -7.73% |
| CC(C)c1ccc(Cc2nnc(NCCCO)[nH]c2=O)cc1 | -6.37% |
| CC(C)c1ccc(C(=O)NCCCc2ccccc2)cc1 | 60.6% (active) |
| Cc1ccc2c(c1)N(C(=O)CCC(=O)N1CCc3ccccc3C1)CCO2 | 2.26% |

| Structure (SMILES) | inhibition |
| --- | --- |
| COC(=O)c1ccc(CNC(=O)C2CCC(=O)N(Cc3ccccn3)C2)cc1 (stereo not given) | -9.5% |
| Cc1nc(N)sc1N=Nc1c(C)n(C)n(-c2ccccc2)c1=O | 2.84% |
| O=C(c1ccc(F)cc1)N1CCCC(c2nc(-c3cccs3)no2)C1 (stereo not given) | 16.4% |
| CC(=O)Nc1ccc(S(=O)(=O)N2CCN(C3CCCCCCC3)CC2)cc1 | -14.3% |
| O=C(Nc1ccccc1N1CCN(C(=O)c2ccccc2)CC1)c1ccco1 | 9.04% |
| Cc1cc(C)cc(N(CC(=O)NC2CCCC2)C(=O)CCC(=O)Nc2cc(C)on2)c1 | -3.5% |
| Nn1c(SCc2ccccc2)nnc1C1CCCCC1 | 101% (active) |
| Cc1ccc2nc(-c3ccc(NC(=O)CN(C)S(=O)(=O)c4ccccc4)cc3)sc2c1 | 84.9% (active) |
| CCN(CC)c1ccc2c(Nc3ccccc3)c(C=O)c(=O)oc2c1 | 29.5% |
| O=C(O)CCCN1C(=O)C2C3c4ccccc4C(c4ccccc43)[C@@H]2C1=O (stereo not given in full) | -10.8% |
| COc1cc(NC(=O)C2=CC(c3ccc(C)cc3)=NS(=O)(=O)N2C)cc(OC)c1OC | 7.86% |
| CC(NC(=O)CNC(=O)Cc1cccc2ccccc12)c1ccc(S(N)(=O)=O)cc1 (stereo not given) | -8.32% |
| O=C(COC(=O)Cn1cnc2ccccc21)Nc1cccc2c1C(=O)c1ccccc1C2=O | -13.5% |
| CCOC(=O)[C@@H]1[C@H]2COc3ccc(Br)cc3[C@H]2N2C(=O)N(c3ccc(Cl)cc3)C(=O)[C@@]12C | -8.05% |
| CCN(CC)S(=O)(=O)c1ccc(N2CCN(C)CC2)c(NC(=O)Nc2ccccc2F)c1 | 19.8% |
| C=CCn1c(SCc2c(C(=O)OC)sc(N)c2C(=O)OC)nnc1-c1ccc(Cl)cc1 | -13.4% |
| COc1ccc(C(=O)NC2CC2)cc1OC1CCN(C/C=C/c2ccccc2)CC1 | -9.42% |
| CC(C)(C)c1ccc(OC2=CS(=O)(=O)c3ccccc32)cc1 | 135% (active) |
| NC(=S)N/N=C/c1ccc([N+](=O)[O-])cc1 | 4.32% |
| O=C1C(=O)N(CCCN2CCOCC2)C(c2ccc([N+](=O)[O-])cc2)/C1=C(\O)c1ccc2c(c1)OCCO2 (stereo not given) | 22.5% |
| Cc1ccc2c(c1)c1ncn(Cc3ccc(F)cc3)c(=O)c1n2C | -13.4% |
| COc1ccccc1-n1ccnc1SCC(=O)NC(C)(C)C | 18.7% |
| Nc1ncc(CN2CCCC(C(=O)Nc3ccc(-c4ccco4)cc3)C2)cn1 (stereo not given) | 1.36% |
